Data taken from PubChem BioAssay AID651642 (Sanford-Burnham Center for Chemical Genomics, 2012).
Activity calls are given as the source filed them.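 Rule for the calls: active = average half-effect concentration of 10 µM or less in every one of the four cell panels; inactive = the rest.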

test system: HL-1; experiment: protection of cardiomyocytes from stress damage, SAR follow-up, cell-based, panel, H9c2 and HL-1, H2O2, 2-deoxyglucose, ATP luminescence (AID 651642); conditions: H9c2/HL-1 cardiomyocyte 2-deoxyglucose damage, mean of runs, with 2-deoxyglucose

| Structure (SMILES) | outcome |
| --- | --- |
| COc1cc(-c2cc(C(=O)Nc3cccc(C(=O)Nc4ccccc4)c3)c3ccccc3n2)cc(OC)c1OC | active |
| COc1ccc2c(c1OC)C(=O)N1c3ccccc3C(=O)N(Cc3c(Cl)cccc3Cl)C21 (stereo not drawn) | inactive |
| COc1ccc2nc(-c3cc(OC)c(OC)c(OC)c3)cc(C(=O)NCC(=O)Nc3ccc(C(C)=O)cc3)c2c1 | active |
| CCOC(=O)c1cccc(NC(=O)CNC(=O)c2cc(-c3cc(OC)c(OC)c(OC)c3)nc3c(Cl)cccc23)c1 | inactive |
| COc1cc(-c2cc(C(=O)NCC(=O)Nc3ccc(C(C)=O)cc3)c3cc(F)ccc3n2)cc(OC)c1OC | inactive |
| COc1cc(-c2cc(C(=O)Nc3cccc(C(C)=O)c3)c3cc(C)ccc3n2)cc(OC)c1OC | inactive |
| CCOC(=O)c1cccc(NC(=O)CNC(=O)c2cc(-c3cc(OC)c(OC)c(OC)c3)nc3ccc(F)cc23)c1 | active |
| COc1ccc(NC(=O)CNC(=O)c2cc(-c3cc(OC)c(OC)c(OC)c3)nc3ccccc23)cc1 | active |
| COc1ccc2c(c1OC)C(=O)N1c3ccccc3C(=O)N(Cc3cccc(F)c3)C21 (stereo not drawn) | active |
| COc1ccc2c(c1OC)C(=O)N1c3ccccc3C(=O)N(Cc3cccc(C)c3)C21 (stereo not drawn) | inactive |
| COc1ccc2c(c1OC)C(=O)N1c3ccccc3C(=O)N(Cc3cccc(Br)c3)C21 (stereo not drawn) | active |
| CCOC(=O)c1cccc(NC(=O)c2cc(-c3cc(OC)c(OC)c(OC)c3)nc3c(Cl)cccc23)c1 | inactive |
| COC(=O)CNC(=O)c1cccc(NC(=O)c2cc(-c3cc(OC)c(OC)c(OC)c3)nc3ccccc23)c1 | active |
